Screening data: PubChem BioAssay, several laboratories
The list is not random: actives were taken first. Their share in the collection is about 1.8%.
MRP reversal: MRP-mediated drug resistance reversal | H69AR cells + 2 uM doxorubicin, CellTiter-Glo, 72 h | differential viability (reversal), % at 10 µM | actives 0.04% (n = 85,000) | AID 602;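 active means viability drop by adding the cancer drug above about 55%, with treated viability meeting a 40% cutoff, limit read from the data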;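 further: viability without doxorubicin minus viability with 2 µM doxorubicin for each compound; larger differential means the compound sensitizes cells more to doxorubicin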
S1P2 antag: S1P2 (human) receptor antagonism. O95136. AID 736. inhibition, % at 5 µM. cell-based S1P2 antagonist assay, inhibition at 5 uM. actives 0.21% (n = 97,000); in the data active means inhibition above about 45%;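 further: CRE beta-lactamase reporter cells expressing human S1P2 stimulated with S1P; 0% = agonist at EC80 alone and 100% = agonist plus reference antagonist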
GALR2 blocker: antagonists of human galanin receptor 2 (GALR2); inhibition, % at 4 µM; GALR2-expressing cells, antagonist mode; O43603; AID 828; actives 0.39% (n = 140,000);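 further: cells stimulated with galanin 1-16 at roughly its EC80; 0% = agonist challenge control and 100% = basal control without agonist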
Target sequence (O43603 whole entry, looked up): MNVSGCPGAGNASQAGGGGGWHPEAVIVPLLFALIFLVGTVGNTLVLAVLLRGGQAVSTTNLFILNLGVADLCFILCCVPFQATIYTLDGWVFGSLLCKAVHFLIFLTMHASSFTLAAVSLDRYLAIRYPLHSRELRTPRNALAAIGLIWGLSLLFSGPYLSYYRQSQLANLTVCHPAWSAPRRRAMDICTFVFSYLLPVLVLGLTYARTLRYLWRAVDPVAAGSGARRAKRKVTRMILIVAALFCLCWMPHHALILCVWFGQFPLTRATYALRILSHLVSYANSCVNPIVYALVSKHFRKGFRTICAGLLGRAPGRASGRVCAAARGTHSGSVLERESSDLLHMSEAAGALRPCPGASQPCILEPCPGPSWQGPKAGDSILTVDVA
MRP-1 activ: activates MRP-1; H69AR cells + doxorubicin, viability rescue, CellTiter-Glo; viability increase, % at 10 µM; actives 0.61% (n = 140,000);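 active means viability gain under doxorubicin at or above a set limit, the compound median plus 3 SD, cut at about 4.7% in these data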;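 further: MRP-1 overexpressing cells given doxorubicin 25 µM after compound pretreatment; 18-22 h compound pretreatment then 72 h with doxorubicin before readout; 0% = doxorubicin-only wells and 100% = vehicle-treated cells without doxorubicin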
GALR2 ag: agonists of human galanin receptor 2 (GALR2). GALR2-expressing cells, agonist activation read-out. actives 0.48% (n = 140,000). O43603. activation, % (concentration not given with the values); in the data active means activation above about 5%, passing the limit was not always enough;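 further: 0% = vehicle buffer wells and 100% = reference agonist at full effect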
S1P2 agonist: activates the human S1P2 receptor | S1P2-expressing cell line, agonist reporter read-out | activation, % at 4.5 µM | actives 0.46% (n = 97,000); in the data active means activation above about 16%;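 further: 0% = vehicle low control and 100% = maximal reference agonist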
GALR2 ag confirm: GALR2 (human) agonism confirmed | activation, % at 5.6 µM | actives 10% (n = 460) | shares compounds with GALR2 ag | GALR2-expressing cells, agonist activation; in the data active means activation above about 8.4%;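 further: 0% = buffer-only vehicle wells and 100% = full reference agonist response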
BLA activ ctr: activates beta-lactamase reporter in GALR2 agonist counterscreen; CHO NFAT-bla reporter, beta-lactamase FRET activation; AID 865; shares compounds with GALR2 ag; actives 10% (n = 460); activation, % at 5.6 µM;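 active means activation above the screen-wide mean activation plus 3 SD, cut at about 8% in these data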;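 further: 0% = DMSO with PBS wells and 100% = thapsigargin positive control wells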
GALR2 ant conf: confirmation of human galanin receptor 2 (GALR2) antagonists; shares compounds with GALR2 blocker; GALR2-expressing cells, antagonist mode, inhibition; inhibition, % at 4 µM; actives 60% (n = 480); AID 866;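 further: cells stimulated with galanin at about its EC80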
BLA inh counter: counter-screen for GALR2 antagonists: beta-lactamase reporter inhibitors; shares compounds with GALR2 blocker; AID 867; CHO NFAT-BLA reporter, beta-lactamase FRET, thapsigargin-stimulated; inhibition, % at 4.2 µM; actives 36% (n = 480);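 active means inhibition above the mean inhibition across tested compounds plus 3 SD, cut at about 27% in these data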;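 further: 0% = 500 nM thapsigargin stimulated wells and 100% = unstimulated BSA only wells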
Starred values were filed as active, the others as inactive. Unless noted, no stated cut-off is given here; in the data, active means inhibition above about 27%; inactive means the rest.

`Cc1ccc(S(=O)(=O)N[C@H](C(=O)Oc2ccc3c(C(F)(F)F)cc(=O)oc3c2)c2ccccc2)cc1` gave S1P2 antag 58*, GALR2 blocker 44*, MRP-1 activ -1, GALR2 ag -1, S1P2 agonist -8, GALR2 ant conf 22 and BLA inh counter 36*.
`S=C(Nc1cccc(Cl)c1)Nc1cccc2cnccc12` gave GALR2 blocker 30*, MRP-1 activ -4, GALR2 ag -1, GALR2 ant conf 22 and BLA inh counter 11.
COc1ccc(-c2nc(SC)n(C)c(=O)c2C#N)cc1OC was read as MRP reversal -5, GALR2 blocker 4, MRP-1 activ -1 and GALR2 ag 0.
CCOC(=O)c1c(C)nc2sc(C(=O)Nc3ccc(C(C)=O)cc3)c(N)c2c1-c1ccc(OC)cc1 was read as S1P2 antag 27, GALR2 blocker 30*, MRP-1 activ -5, GALR2 ag 2, S1P2 agonist -7, GALR2 ant conf 20 and BLA inh counter 38*.
O=C1N/C(=C/c2ccc(N3CCOCC3)o2)C(=O)N1c1ccccc1 was read as GALR2 blocker 55*, MRP-1 activ 0, GALR2 ag 0, GALR2 ant conf 11 and BLA inh counter 14.
For COc1ccc(Cl)cc1NC(=O)C1CCCN(S(=O)(=O)c2cccc3nonc23)C1 (stereo not drawn) the results were MRP reversal -7, S1P2 antag 6, GALR2 blocker 31*, MRP-1 activ -4, GALR2 ag -1, S1P2 agonist -9, GALR2 ant conf 22 and BLA inh counter 7.
`O=c1c(O)c(-c2cccs2)oc2ccc(Cl)cc12` gave MRP reversal -15, S1P2 antag 9, GALR2 blocker 33*, MRP-1 activ -4, GALR2 ag -2, S1P2 agonist -4, GALR2 ant conf 32* and BLA inh counter 42*.
For Cc1cc(C)n(C(C[N+](=O)[O-])c2ccc(Cl)cc2)n1 (stereo not drawn) the results were S1P2 antag 11, GALR2 blocker 6, MRP-1 activ -5, GALR2 ag -3 and S1P2 agonist -6.
O=C(Nc1nnc(C2CC2)s1)c1ccc(S(=O)(=O)c2ccccc2)cc1 was read as MRP reversal -1, S1P2 antag -10, GALR2 blocker -4, MRP-1 activ -1, GALR2 ag -2 and S1P2 agonist -5.
`Cc1cc(/C=N/n2cnnc2)c(C)n1-c1ccc(OCc2ccc(Cl)cc2Cl)cc1` gave MRP reversal 4, S1P2 antag 74*, GALR2 blocker 29*, MRP-1 activ -6, GALR2 ag 0, S1P2 agonist -6, GALR2 ant conf 45* and BLA inh counter 22.
COc1ccc(OC)c(NC(=O)CSc2ncnc3c2cnn3-c2ccccc2Cl)c1 was read as MRP reversal -16, S1P2 antag 81*, GALR2 blocker 31*, MRP-1 activ -4, GALR2 ag -1, S1P2 agonist -3, GALR2 ant conf 49* and BLA inh counter 18.
For O=C(Nc1ccccc1)Nc1cc(OCC(F)(F)F)cc(OCC(F)(F)F)c1 the results were GALR2 blocker 27*, MRP-1 activ -6, GALR2 ag -2, GALR2 ant conf 19 and BLA inh counter 12.
Screening Cc1c(Cl)cccc1-c1ccc(C(=O)N2CCN(c3ccc([N+](=O)[O-])cc3)CC2)o1 returned S1P2 antag 0, GALR2 blocker -7, MRP-1 activ -2, GALR2 ag -1 and S1P2 agonist 3.
Screening CCn1c2ccc(C)cc2c2nc3cc(C(=O)O)ccc3nc21 returned GALR2 blocker 28*, MRP-1 activ -3, GALR2 ag -1, GALR2 ant conf 34* and BLA inh counter 4.
`Oc1c(Cl)cccc1C=Nc1cc(C(F)(F)F)ccc1N1CCCC1` gave S1P2 antag 8, GALR2 blocker 32*, MRP-1 activ -3, GALR2 ag -2, S1P2 agonist -4, GALR2 ant conf 16 and BLA inh counter 17.
For Cc1ccc2nsnc2c1NC(=O)c1ccc(-c2cc(Cl)ccc2Cl)o1 the results were S1P2 antag 28, GALR2 blocker 38*, MRP-1 activ -3, GALR2 ag 10, S1P2 agonist 4, GALR2 ag confirm 11*, BLA activ ctr 3, GALR2 ant conf 23 and BLA inh counter 21.
For COc1ccc2c(c1OC)C(=O)OC2CC(=O)c1ccc(O)cc1 (stereo not drawn) the results were MRP reversal -5, GALR2 blocker 13, MRP-1 activ -2 and GALR2 ag -1.
For COc1cccc(Cn2nnc(C(=O)NCCc3ccc(Cl)cc3)c2N)c1 the results were MRP reversal -13, S1P2 antag 25, GALR2 blocker -3, MRP-1 activ 5, GALR2 ag -2 and S1P2 agonist -6.
For COc1ccc(NC(=O)/C(Cl)=C(/Cl)S(=O)(=O)Cc2ccc(C)cc2)cn1 the results were MRP reversal -1, S1P2 antag 90*, GALR2 blocker 78*, MRP-1 activ -3, GALR2 ag 0, S1P2 agonist -11, GALR2 ant conf 93* and BLA inh counter 95*.
For COCCn1c(=N)c(C(=O)NCCc2ccccc2)cc2c(=O)n3cccc(C)c3nc21 the results were S1P2 antag -9, GALR2 blocker -1, GALR2 ag -1 and S1P2 agonist 0.
For CCCN(CCC)CC(O)Cn1cc(/C=C/C(=O)c2cccs2)c2ccccc21 (stereo not drawn) the results were GALR2 blocker 53*, MRP-1 activ -5, GALR2 ag 1, GALR2 ant conf 32* and BLA inh counter 44*.
Screening CC(C)NC(=O)CSc1nncn1-c1ccccc1 returned MRP reversal -8, GALR2 blocker 27*, MRP-1 activ -1, GALR2 ag -1, GALR2 ant conf 12 and BLA inh counter 10.
Screening CN(C)c1ccc(NC(=O)COC(=O)CCC(=O)c2ccc(F)cc2)cc1 returned S1P2 antag 4, GALR2 blocker -6, MRP-1 activ -1, GALR2 ag -1 and S1P2 agonist -2.
CCOC(=O)c1ccc(S(=O)(=O)N2CCN(CCC#N)CC2)cc1 was read as MRP reversal -13, GALR2 blocker 8, MRP-1 activ -1 and GALR2 ag -1.
For Cc1nc(N2CCN(S(=O)(=O)c3ccc(F)cc3)CC2)c2c(C)c(C)sc2n1 the results were MRP reversal -2.
